From PubChem BioAssay
TDP1 inh: inhibitors of human tyrosyl-DNA phosphodiesterase TDP1; Q9NUW8; recombinant TDP1, AlphaScreen DNA substrate cleavage; Potency, µM (top dose mostly 130 µM), inactives show at the top dose activity change, negative = inhibition, actives largely listed as inhibitors; 0.28% of 350,000 active; AID 485290; further: potency means the concentration at half of the fitted maximal effect; nearly all actives have a fitted effect of over 40% in size
Target sequence (Q9NUW8 whole entry, looked up): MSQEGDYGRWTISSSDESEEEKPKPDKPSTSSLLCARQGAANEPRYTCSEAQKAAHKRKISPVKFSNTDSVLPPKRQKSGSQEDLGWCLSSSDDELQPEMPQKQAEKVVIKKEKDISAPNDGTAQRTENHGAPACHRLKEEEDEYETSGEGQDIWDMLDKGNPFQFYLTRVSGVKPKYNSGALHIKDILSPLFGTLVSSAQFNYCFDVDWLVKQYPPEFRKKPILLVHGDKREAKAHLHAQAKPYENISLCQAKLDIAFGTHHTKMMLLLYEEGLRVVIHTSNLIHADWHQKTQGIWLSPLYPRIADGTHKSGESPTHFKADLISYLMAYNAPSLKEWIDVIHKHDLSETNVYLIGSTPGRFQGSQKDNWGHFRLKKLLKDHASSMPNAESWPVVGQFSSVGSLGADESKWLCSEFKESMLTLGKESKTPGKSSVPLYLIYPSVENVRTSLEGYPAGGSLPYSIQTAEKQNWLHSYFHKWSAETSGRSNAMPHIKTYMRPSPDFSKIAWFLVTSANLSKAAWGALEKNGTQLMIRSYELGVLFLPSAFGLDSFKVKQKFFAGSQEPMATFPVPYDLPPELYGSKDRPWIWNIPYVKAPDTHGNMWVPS
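Recombinant E. coli-expressed Tdp1 (1 nM) preincubated with compound 15 min at RT, then 5'-biotin/3'-phosphotyrosine-FITC DNA substrate (15 nM) added for 5 min. AlphaScreen beads (10 ug/ml) added, 10 min RT; tyrosine-FITC cleavage read as signal loss.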
Giardia killer: Giardia lamblia killing; Giardia lamblia trophozoite viability; activity change, % at 7.66 µM, hits read low; 0.15% of 340,000 active; in the data active means activity change below about -80%; inconclusive means between about -30% and that limit;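 further: parasites exposed to compound for two days anaerobically before the ATP read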
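Giardia trophozoites, 100 cells per well, were exposed to compounds for 48 hrs at 37 deg C under anaerobic conditions; viability was then read as ATP content by bioluminescence after 15-30 min at room temperature.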
DT40 TDP1 CPT: growth inhibition of DT40 Tdp1-/-;hTDP1 cells with camptothecin (screen for TDP1 inhibitors). chicken DT40 Tdp1-/-;hTDP1 cells + 20 nM CPT, ATP luminescence, 48 h. Potency, µM (doses to about 46.2 µM), inactives show at the top dose activity change, negative = growth inhibition, most hits filed as inhibitors. 12% of 420,000 active; further: potency means the concentration at half of the fitted maximal effect; nearly all actives have a fitted effect of over 55% in size
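Chicken DT40 Tdp1-/- cells complemented with human TDP1, 400 cells/well, exposed to compounds plus 20 nM camptothecin for at least 48 h at 37 C; viability read as ATP content by CellTiter-Glo luminescence.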
TDP1 cell noCPT: qHTS for Inhibitors of human tyrosyl-DNA phosphodiesterase 1 (TDP1): qHTS in cells in absence of CPT. Potency, µM (doses to about 46.2 µM), for inactives: at the top dose activity change, negative = growth inhibition, hits mostly inhibitors. 15% of 420,000 active. DT40 Tdp1-/- hTDP1 cells, no CPT, ATP luminescence, 48 h; further: potency means the concentration at half of the fitted maximal effect; nearly all actives have a fitted effect of over 55% in size
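Readout: luminescence from CellTiter-Glo after 30 min in the dark at RT. Cells: DT40 Tdp1-/- with stable hTDP1, 400/well. Exposure: compounds alone, ≥48 hr, 37 °C.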
IL-1B inflam inh: inhibitors of inflammasome signaling (IL-1 beta secretion); AID 743279; 4.7% of 360,000 active; THP-1 LPS/ATP IL-1B secretion, AlphaLISA, 16 h; hits give low values; activity change, % at 57.5 µM; in the data active means activity change below about -50%; inconclusive means mostly about -30% to -49%
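Secreted IL-1B measured by AlphaLISA bead assay after 16 h compound exposure of THP-1 cells; compounds (final up to 57.5 uM) added 1 h before LPS (250 ng/mL) and ATP (1.25 mM) stimulation; lower signal means less secretion.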
ELG1 repair inh: blocks ELG1-dependent DNA repair in HEK293T cells | HEK293T ELG1-luciferase reporter, luminescence, 16 h; DNA damage induced by 5-fluorouridine | Potency, µM (top dose mostly 46.1 µM), inactives show at the top dose activity change, negative = inhibition, most hits filed as inhibitors | 2.3% of 330,000 active; further: potency means the concentration at half of the fitted maximal effect; nearly all actives have a fitted effect of over 55% in size
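DMSO vehicle served as the neutral condition. Each well held 2,000 cells given 5-fluorouridine plus compound; after 16 hr at 37 °C/5% CO2, ONE-Glo was added and luciferase measured 30 min later.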
The depositor's hits bear a star; ? = inconclusive; · = not tested or not shown; ! = not active in a repeat; [ ] = remark or other dose. Most compounds without a hit are left out; they make up all but 19% or so of the library. Unless noted, the call rests on the fitted dose curve; in most records, active means well fitted curve in the direction sought with a large enough effect; inconclusive means small, poorly fitted or top-dose-only effect, or another doubt; inactive means no such curve, though single readings can be large; an effect the other way counts as inactive or inconclusive. On the % scale 0 is the no-effect control and ±100 the full control effect.

SMILES	TDP1 inh	Giardia killer	DT40 TDP1 CPT	TDP1 cell noCPT	IL-1B inflam inh	ELG1 repair inh
Cc1cc(=O)n2nc(N(C)CC(=O)NCc3cccc(Br)c3)sc2n1	-3%	·	-26%	-12%	·	·
O=C1C=C(NCc2ccncc2)CC(c2ccccc2)C1 (stereo not given)	-1%	7	-14%	-15%	-1	-5%
CCc1cc2c(=O)c(-c3nc4ccccc4n3C)c(C(C)C)oc2c(CN2CCN(C)CC2)c1O	7%	-13	7.3µM*	12µM*	-8	?
O=C(NCc1cccnc1)C(=O)NCC(c1ccco1)N1CCN(c2ccccc2F)CC1 (stereo not given)	0%	-6	-3%	-28%	7	-4%
COc1cc(OC)c(NC(=O)CN(C)S(=O)(=O)c2ccc3c(c2)CCCC(=O)N3)cc1Cl	1%	·	·	·	·	·
CCCCC/C=C\C\C=C/C=C/C=C/[C@@H](SC[C@H](NC(=O)CC[C@H](N)C(=O)O)C(=O)NCC(=O)O)[C@@H](O)CCCC(=O)O	0%	·	13%[0.628 µM]	4%[0.628 µM]	·	·
CCOC(=O)[C@H]1[C@H]2COc3ccc(Cl)cc3[C@@H]2N2C(=O)c3cc(Br)ccc3NC(=O)[C@@]12C	0%	20	16µM*	21µM*	?	-28%
CCOC(=O)/C=C/CCC/C=C/C(=O)c1ccccc1	-4%	·	·	·	·	·
CSCCC(NC(=O)c1ccccc1)C(=O)NCCc1ccc2c(c1)OCCO2 (stereo not given)	-1%[56.1 µM]	10	-9%	3%	-11	3%
COc1ccc(N(CC(C)C)S(=O)(=O)c2nnc(NC(=O)c3ccco3)s2)cc1	4%	-28	?	21µM*!	-2	12%
COCCNC(=O)/C(C#N)=C/C(C)=C/c1ccccc1	1%	-9	-22%	-21%	-83*	?
CC(=O)Nc1sc2c(c1C#N)CCCCC2	2%	-13	-5%	-14%	15	?
Cc1ccc(CNc2ccc3c(c2)ncn3C(C)C)cc1	·	10	12µM*	13µM*	?	?
CCCN(C(=O)c1cc(Cl)nc2ccccc12)c1c(N)n(Cc2ccccc2)c(=O)[nH]c1=O	0%	-3	-1%	18%	6	?
O=[N+]([O-])c1cccc(-c2ccc(/C=N/NC(=S)Nc3cccc(F)c3)o2)c1	·	-11	0%	18µM*	0	?
CCCC(=NCCc1c(C)[nH]c2ccccc12)C1=C(O)CC(c2ccccc2)CC1=O (stereo not given)	5%	1	0.58µM*	1.3µM*	7	?
CCOc1ccc(CNC(=O)C2CCCCN2S(=O)(=O)c2ccc(F)cc2)cc1OC (stereo not given)	0%	·	-26%	?	·	·
COc1ccc(C2C=C(C)Nc3nc4ccccc4n32)cc1 (stereo not given)	1%	-12	-4%	18µM*	21	?
COCCNC(=O)C1(C)CCCN(C(=O)c2ccccc2F)C1 (stereo not given)	·	·	-7%	-1%	9	·
Cn1nnnc1SC(C(=O)Nc1cccc(C(F)(F)F)c1)c1ccccc1 (stereo not given)	0%	10	-19%	-17%	-72*	2%
C=CCn1c(SCC(=O)Nc2ncc(Cc3cc(C(F)(F)F)ccc3Cl)s2)nnc1-c1ccncc1	-2%	5	4%	-3%	14	-2%
Cc1[nH]c(=O)c(S(=O)(=O)c2ccccc2)c(C)c1Cl	·	-2	-15%	10%	7	-1%
CCOC(=O)CN1C(=O)S/C(=C/c2cc(C)n(-c3ccccn3)c2C)C1=O	4%	2	?	?	-7	?
O=C(Nc1ccc(Cl)c(C(F)(F)F)c1)[C@@H]1CC=C[C@@H]2CCN(C3CC3)C(=O)[C@@H]21	·	-6	?	?	-9	·
CC1=CC23C(=O)C(C=C(CO)[C@@H](O)[C@]2(O)[C@H]1O)[C@H]1[C@@H](C[C@H]3C)C1(C)C (stereo not given in full)	2%	·	·	·	·	·
CCOC(=O)C(=O)Nc1nc(-c2ccc3c(c2)CCN3C(=O)C2CC2)c(C)s1	16%	5	-2%	14%	-1	?
O=C(c1ccccc1)N1CCN(c2ncnc3sc4c(c23)CCC4)CC1	2%	9	21µM*	23µM*	0	9.2µM*
O=C(Nc1ccc(Cl)c(S(=O)(=O)N2CCCCC2)c1)c1ccncc1	-6%	-12	15µM*	13µM*	-5	?
